Source: PubChem
CRE Fsk mod: Cell signaling CRE-BLA (Fsk stim) | CHO CRE-bla reporter (cAMP response element driving beta-lactamase), forskolin EC10, beta-lactamase ratio | Potency, µM (series often up to 38.2 µM), actives largely listed as activators | 71,000 compounds, 2.5% hits; active means well fitted activation curve with a large enough effect in the signal ratio, with a control signal flat, not every such curve was filed as active; inconclusive means small, poorly fitted or top-dose-only effect, or effect the other way, or a change in a side signal; the % refers to the signal ratio
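Reporter-gene assay: CHO cells with beta-lactamase behind cAMP responsive elements, co-treated with compound and EC10 NKH 477 for 3 hours at 37 degrees Celsius. Activity came from the 460/530 nm CCF4 emission ratio.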
GFP derepression: qHTS Assay for Epigenetic Modulators | mouse C127i GFP locus derepression, cytometry, 30 h | AID 597, 2007 | Potency, µM (highest dose often 46.1 µM) | 68,000 compounds, 0.09% hits
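Murine C127i mammary cells carrying a silenced, stably integrated CMV-driven GFP reporter were treated with compound for 30 hours at 37 C. After PBS washes, GFP-positive cells were counted by laser-scanning microplate cytometry.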
IkB sig inh: IkB Signaling | ABC-DLBCL IkBa-CBG/CBR dual luciferase ratio, 4 h; response scale: scaled: untreated 0%, proteasome inhibitor 100% | Potency, µM (doses to about 57.1 µM) | 110,000 compounds, 0.04% hits; active means well fitted curve in the direction sought with a large enough effect in the signal ratio, not every such curve was filed as active; inconclusive means small, poorly fitted or top-dose-only effect, or a change in a side signal; the % refers to the signal ratio;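 further: the direction sought is a rising ratio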
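In this assay, an IκBα–CBG68 fusion accumulates when IKK-driven degradation is blocked; native CBR normalizes for cell number. OCI-Ly3 cells were treated 4 h with compound and doxycycline, then green and red light read after Chroma-Glo addition.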
HBB splicing: qHTS Assay for Modulators of Hemoglobin Beta Chain Splicing. 65,000 compounds, 0.06% hits. Potency, µM (doses to about 46.1 µM), usual class: activators. HBB splicing reporter cell assay, activation; EGFP reporter with mutant IVS2-654 intron; response scale: normalised to 500 nM splice-correcting PNA. AID 925, 2007
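HeLa cells stably expressing EGFP interrupted by mutant beta-globin intron 2 (IVS2-654), 500/well in 2% FCS. Treated with compound for 2 days at 37C. Splicing correction scored as total well GFP intensity (488 nm excitation, 500-520 nm emission); 500 nM antisense PNA served as control.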
ERK AVP inh: qHTS Assay for Inhibitors of the ERK Signaling Pathway using a Homogeneous Screening Assay. HEK293-V1b, vasopressin-stimulated pERK AlphaScreen. Potency, µM (series often up to 57.5 µM), actives largely listed as inhibitors. 72,000 compounds, 0.99% hits. AID 995, 2007; further: nearly all actives have a fitted effect of over 55% in size
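HEK293 cells stably expressing V1b receptor, seeded overnight in 1% FBS, were treated with compounds for 30 min at 37C, then stimulated 5 min with 25 nM vasopressin; phospho-ERK read by AlphaScreen SureFire after lysis.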
Large screens that a line does not name were inactive. Many of the other results were omitted from the sample, so hits are more common in it than they were. Unless noted, the call rests on the fitted dose curve; in most records, active means well fitted curve in the direction sought with a large enough effect; inconclusive means small, poorly fitted or top-dose-only effect, or another doubt; inactive means no such curve, though single readings can be large; an effect the other way counts as inactive or inconclusive.

CCCN1Cc2cccc(C(=O)Nc3cc(OC)cc(OC)c3)c2C1=O	CRE Fsk mod 6.3µM
C1=C(c2ccccc2)CCN(c2nc3ccccc3n3cnnc23)C1	CRE Fsk mod inconclusive, IkB sig inh inconclusive
COCCn1c(=O)c(C)nc2cncnc21	ERK AVP inh inconclusive
O=C(Nc1cccc(Cn2cccn2)c1)c1cc2c(s1)CCCC2	CRE Fsk mod inconclusive, IkB sig inh inconclusive, ERK AVP inh 20µM
CC(=O)c1ccc(NC(=O)C2CCN(S(=O)(=O)c3cccc4cccnc34)CC2)cc1	none
c1ccc2c(c1)Cc1cc3cc4c(cc3nc1-2)OCO4	CRE Fsk mod inconclusive, ERK AVP inh 25.1µM (no result: GFP derepression, IkB sig inh)
COc1c(C)cccc1C(=O)Nc1cc(-c2nn3c(C)nnc3s2)ccc1C	CRE Fsk mod 2.51µM (no result: GFP derepression, ERK AVP inh)
Cn1cccc1C(=O)N1CCC2(CC1)CCN(c1ccncc1)CC2	none
Cc1nc(N2CCC(C(N)=O)CC2)c2nnn(Cc3ccccc3)c2n1	none (no result: HBB splicing)
COc1ccc(Cc2nnc(SCc3c(C)noc3C)n2C2CCCCC2)cc1OC	IkB sig inh inconclusive
c1ccc2c(c1)CCCN2c1nc2ccccc2n2cnnc12	IkB sig inh inconclusive
COC(=O)c1cc2c([nH]c3ccccc32)c(C)n1	ERK AVP inh 32µM (no result: HBB splicing)
N=c1c(C(=O)NCC2CCCO2)cc2c(=O)n3ccccc3nc2n1CCCO (configuration not stated)	none (no result: CRE Fsk mod, GFP derepression, HBB splicing, ERK AVP inh)
COc1ccc(NC(=O)CSc2nc3ccccc3c(=O)n2CCNC(C)=O)c(OC)c1	CRE Fsk mod inconclusive
CS(=O)(=O)N1CCCC(C(=O)NCc2ccc(F)cc2Cl)C1 (configuration not stated)	CRE Fsk mod 10µM
COc1cc(C2c3c(oc4ccc(F)cc4c3=O)C(=O)N2c2nc(C)c(C)s2)cc(OC)c1OC (configuration not stated)	none (no result: CRE Fsk mod, GFP derepression, HBB splicing, ERK AVP inh)
CC1Cc2ccccc2N1S(=O)(=O)c1cccc2nsnc12 (configuration not stated)	CRE Fsk mod inconclusive, ERK AVP inh 15.8µM
C=CCn1c(SCC(=O)NCCOC)nc2scc(-c3ccco3)c2c1=O	GFP derepression inconclusive, IkB sig inh inconclusive
Cc1noc(C)c1-c1nccc(N2CCNCC2)n1	CRE Fsk mod inconclusive
O=c1c2c(-c3ccco3)csc2nc(SCc2cn3cccnc3n2)n1-c1ccccc1	CRE Fsk mod 1µM, ERK AVP inh inconclusive
CN(C)c1ncnc2ccc(-c3cccnc3)cc12	CRE Fsk mod 3.16µM, ERK AVP inh inconclusive
COCc1cc(C)nc(SCC(=O)Nc2ccc3c(c2)OCO3)c1C#N	CRE Fsk mod inconclusive
C[C@@]12CCC(=O)C=C1CC[C@H]1[C@@H]2[C@@H](O)C[C@]2(C)[C@@H]1CC[C@@]2(O)C(=O)CO	IkB sig inh inconclusive
O=c1c(NCc2ccccc2Cl)nccn1-c1ccccc1	none (no result: CRE Fsk mod, GFP derepression, HBB splicing, ERK AVP inh)
CCNc1ncc2nc(C)c(=O)n(CCOC)c2n1	CRE Fsk mod 10µM
O=C(Nc1nc(-c2ccccc2)ns1)c1cccs1	none
CCOc1ccc2nc(NC(=O)Nc3cccs3)sc2c1	CRE Fsk mod inconclusive, IkB sig inh inconclusive, ERK AVP inh 32µM (no result: GFP derepression)
c1cncc(Nc2nc(-c3ccncc3)cs2)c1	CRE Fsk mod inconclusive, ERK AVP inh 20µM
Cc1nn(CCC(=O)O)c2nc(-c3cccnc3)cc(C(F)(F)F)c12	CRE Fsk mod 10µM, ERK AVP inh inconclusive
Cc1ccccc1Nc1nnc(-c2ccc(C)c(S(=O)(=O)N3CCCCC3)c2)c2ccccc12	none (no result: CRE Fsk mod, GFP derepression, HBB splicing, ERK AVP inh)
C=C(CO)[C@H]1Cc2c(ccc3c(=O)c4c(oc23)COc2cc(OC)c(OC)cc2-4)O1	CRE Fsk mod inconclusive (no result: HBB splicing, ERK AVP inh)
COCCCn1c(=N)c(C(=O)NCC2CCCO2)cc2c(=O)n3cccc(C)c3nc21 (configuration not stated)	CRE Fsk mod inconclusive, ERK AVP inh inconclusive (no result: HBB splicing)
CCOC(=O)c1cccc(NC(=O)C(C)n2c(C)c3cnn(-c4ccccc4)c(=O)c3c2C)c1 (configuration not stated)	none (no result: CRE Fsk mod, GFP derepression, HBB splicing, ERK AVP inh)
Cn1c(=O)c(-c2cccs2)nc2cncnc21	CRE Fsk mod 10µM
Nc1ncnc2c1nc(Br)n2[C@H]1O[C@H]2COP(=O)(O)O[C@H]2[C@@H]1O	CRE Fsk mod inconclusive (no result: HBB splicing)
COc1cc(C(=O)Nc2cc(-c3ccccc3)[nH]n2)cc(OC)c1OC	CRE Fsk mod 0.79µM, IkB sig inh inconclusive, ERK AVP inh inconclusive
CC(C)Oc1ccc(CNS(=O)(=O)c2ccc(-c3cc(C(F)(F)F)on3)s2)cc1	none (no result: CRE Fsk mod, GFP derepression, HBB splicing, ERK AVP inh)
CCCn1c(NC(=O)c2ccc(Cl)c(S(=O)(=O)N3CCCC3)c2)nc2ccccc21	CRE Fsk mod inconclusive, IkB sig inh inconclusive, ERK AVP inh 3.16µM
O=c1c(-c2cccs2)nc2cncnc2n1C1CC1	CRE Fsk mod inconclusive
O[C@H](C[C@@H]1CCCCN1)c1ccc2c(c1)oc1ccccc12	GFP derepression 1.3µM
O=[N+]([O-])c1ccccc1Nc1ccccc1	ERK AVP inh 16µM (no result: GFP derepression)
Cc1ccc2c(c1)c1c(n2CC(O)Cn2nc(C)c(Br)c2C)C(=O)CCC1 (configuration not stated)	none
O=C(Nc1nc(-c2ccccn2)cs1)c1ccc(Cl)s1	IkB sig inh 1µM (no result: GFP derepression, ERK AVP inh)
N=c1c(C(=O)NCc2ccc(F)cc2)cc2c(=O)n3ccccc3nc2n1CC1CCCO1 (configuration not stated)	CRE Fsk mod 2µM
CCC[C@H]1C[C@H](C(=O)N[C@H]([C@@H]2O[C@H](SC)[C@@H](O)[C@H](O)[C@@H]2O)[C@H](C)O)N(C)C1	none
COc1cc(C(=O)Nc2c(-c3ccccn3)c(=O)c3ccccc3n2C)cc(OC)c1OC	CRE Fsk mod 0.16µM
C=C(C)CSC1=C(C#N)C(c2ccccc2Cl)CC(=O)N1 (configuration not stated)	ERK AVP inh 20µM
CC(=O)c1ccc(Nc2nc(C)nc3c2oc2ccccc23)cc1	CRE Fsk mod 2µM
CC1CCCN(c2ccc(C(=O)NCc3cccs3)cn2)C1 (configuration not stated)	ERK AVP inh 16µM (no result: HBB splicing)
O=C(C1CCN(S(=O)(=O)c2ccc3ccccc3c2)CC1)N1CCN(c2ncccn2)CC1	CRE Fsk mod inconclusive, IkB sig inh inconclusive, ERK AVP inh 25.1µM
